Growth data for 39 compounds are collected here from PubChem BioAssay (NCI).

About 83,000 compounds went through this panel and 20% of them were active in at least one assay; those are over-represented in the sample as a whole.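 Interpretation: 100, growth as untreated; towards 0, rising growth inhibition; 0, no net growth; 0 to -100, cell death. Compounds scoring below 10 were considered active.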 The source made the active and inactive calls.

The subject of this assay is HL-60(TB) leukemia. The experiment in a line: NCI-60 one-dose screen, 48 h (100 = growth as untreated, 0 = no growth, -100 = all killed). The conditions noted are these: 10 µM unless noted.
As to `C#Cc1nc(C2=C(C)C(O)/C(=N/O)C2)cs1` (centres undefined), the growth is -37.9% (active).
For the compound `Clc1ccc2c(NCCCn3ccnc3)c3oc4ccccc4c3nc2c1`, the growth is 40.4% (inactive).
Next, `CCc1ccc(NC(=O)N[C@@H](Cc2cccc(C)c2)C(=O)N[C@@H]2C(=O)N3CCC[C@H]3C(=O)N3CCCC[C@H]3C(=O)N[C@@H](CO)C(=O)N3C[C@H](C)C[C@H]3C(=O)O[C@H]2C)c(F)c1`: 15.8% (inactive); `O=C(CSc1nc2ccccc2c(=O)n1CCc1ccccc1)Nc1ccc(S(=O)(=O)Nc2ccc(Cl)nn2)cc1`: 132% (inactive); `CCOC(=O)c1c(Nc2ccccc2)nn2c(N)c(C#N)c(-c3ccc(F)cc3)nc12`: 72.6% (inactive).
With `COc1ccc(C2C(C#N)=C(/N=C/c3ccc(Cl)cc3)Oc3c2sc2c(C)cccc32)cc1` (centres undefined) the figure was 4.04% (active).
For `COc1cc(O)c2c(c1)[C@H]1O[C@@H]1C[C@H](O)[C@H](O)C(=O)/C=C\C[C@H](C)OC2=O`, the growth was 0.185% (active).
Turning to `COc1cc(-c2nc(-c3ccccc3)[nH]c2-c2ccnc(NCCCNS(=O)(=O)c3cccc(F)c3)n2)ccc1F`, the growth was 94.8% (inactive).
Regarding `COc1ccc2[nH]cc(-c3nn4cc(-c5ccncc5)nc4s3)c2c1`, the growth is 54.9% (inactive).
With `Cc1ccc(NC(=O)CNc2cc(C(N)=O)cc(F)c2C)c(Cl)c1` the figure was 133% (inactive); with `c1cn2c(ccc3nc(-c4cn[nH]c4)c4c(c32)CCCC4)n1`, 73.8% (inactive).
With `O=C(NNc1nc2cc(F)ccc2n2c(CO)ccc12)c1cnccn1`, the growth is -27.4% (active).
With `NC(N)=Nc1ccc(Oc2cccc(Oc3ccc(Cl)c(C(F)(F)F)c3)c2)cn1` the figure was -69% (active).
Take `COc1ccc(/C=C(\C#N)C(=O)N2c3ccccc3Sc3ccc(SC)cc32)cc1F`: the growth is 93.5% (inactive).
`O=C(Nc1cc(C(F)(F)F)cc(C(F)(F)F)c1)Nc1ccc2oc(=O)ccc2c1`: the growth was -24.3% (active).
With `Cc1[nH]c(C(=O)Nc2ccccc2OCc2cccc(C(=O)NC3CCNC3)c2)c(Cl)c1Cl` (centres undefined), the growth is 71.4% (inactive).
`CC(=O)O[C@@H]1C(=O)N(c2cnccn2)[C@H]1c1ccccc1[N+](=O)[O-]`: the growth is -30.4% (active).
On to `C/C(CC1(O)C(=O)Nc2ccccc21)=N\O` (centres undefined), for which the growth is 97% (inactive).
For `CN1CCN(CC#CCn2c3c(c4ccccc42)C[C@]2(C)[C@H]4CC=C5[C@@H]6CC(C)(C)CC[C@]6(C(=O)N6CCOCC6)CC[C@@]5(C)[C@]4(C)CC[C@H]2C3(C)C)CC1`, the growth was 16.2% (inactive).
Regarding `Cn1ccnc1C(=O)/C=C/c1ccc(NC(=O)Nc2ccccc2)cc1`, the growth is -16.5% (active).
Regarding `c1ccc(-c2cn3c(-c4c[nH]c5ccccc45)csc3n2)cc1`, the growth is 56% (inactive).
Next, `CCCCN1C(=O)/C(=c2\sc3n(c2=O)C2C(NN=3)N(CC)C(=O)N2CC)c2cc(Cl)ccc21` (centres undefined): 51.7% (inactive).
In the case of `CNC(=O)c1cc(-c2ccc(NC(=S)Nc3cccc(C(F)(F)F)c3)cc2)nc2cccnc12`, the growth was 109% (inactive).
For the compound `C=C(C)[C@@H]1CC[C@]2(COCCCNCCC#N)CC[C@]3(C)[C@H](CC[C@@H]4[C@@]5(C)CC[C@H](OCCCNCCC#N)C(C)(C)[C@@H]5CC[C@]43C)[C@@H]12`, the growth is 0.0603% (active).
For the compound `O=C1Nc2ccc(Br)cc2/C1=N\c1nnc(-c2ccc(Cl)cc2)o1`, the growth is 11.1% (inactive).
Regarding `Nc1ncc(-c2ccc3ncnc(N4CCc5cc(F)c(Cl)cc54)c3c2)cn1`, the growth was 7.66% (active).
With `CN1CCN(Cc2ccc(NC(=O)c3cncc(C#Cc4cnc5ccc(OC6CCOCC6)nn45)c3)cc2C(F)(F)F)CC1`, the growth was -43.8% (active).
As for `NC(N)=NS(=O)(=O)c1ccc(N=Nc2c(N)nn(-c3ccc([N+](=O)[O-])cc3[N+](=O)[O-])c2N)cc1`, the growth was 97.3% (inactive).
For the compound `Cc1ccc(-c2cc3nc(C(Cl)Cl)nc(-c4cccs4)n3n2)cc1`, the growth is 23.9% (inactive).
As to `CCCC(=O)NC(c1cccnc1)c1cc(C(C)(C)C)c2cccnc2c1O` (centres undefined), the growth is -13.7% (active).
For `CCNC(=O)Oc1ccc(/C(=C(/C)c2ccc(Cl)cc2)c2ccc(OCCN3CCCCCC3)cc2)cc1`, the growth is 1.41% (active).
With `O=C(Nc1ccc(Cl)cc1)Nc1nc2ccc([N+](=O)[O-])cc2s1` the figure was -51% (active); with `CCOC(=O)/C(F)=C/C1CC1CCc1cccc(C(F)(F)F)c1` (centres undefined), 91.4% (inactive).
With `COc1ccc(-c2nc(SCCC(C)C)nc(N/N=C\c3ccc(O)cc3)c2C#N)cc1` the figure was 73.3% (inactive); with `c1n[nH]cc1-c1nc2ccc3[nH]ncc3c2c2c1CCCC2`, 22.5% (inactive).
With `COc1ccc(/C=C(/C)c2ccc3ccc(OC)cc3[o+]2)c(O)c1` the figure was 44% (inactive); with `CSc1ccc(/C(=N/N=C(N)N)c2ccccc2)cc1`, -17.1% (active).
`CCCSc1nc(Nc2ccc(/C(C)=N\NC(N)=S)cc2)c(C#N)c(-c2ccc(OC)cc2)n1`: the growth is 74% (inactive).
Next, `CCNC(=O)N1CCc2cc(OC)c(OCCc3ccc(OC)cc3)cc2C1c1ccc(OC)cc1C` (centres undefined): 23.9% (inactive).
